High-throughput results from PubChem BioAssay.
HCV inh = HCV inhibition. Huh7.5.1 HCVcc-Cre infection, luciferase reporter, 44 h. Potency, µM (series often up to 41.8 µM), most hits filed as inhibitors. 340,000 tested, 3.4% active. AID 651820
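Reporter virus HCVcc-Cre (~0.5 moi) infects cells exposed to compound; seeding density 1,000 cells/well with 4 h settling beforehand. Luminescence, 15 sec read, taken 44 h post-infection following a 15 min RT substrate incubation.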
Pf growth 48h = inhibits P. falciparum growth in the first generation, 48 h; Potency, µM (top dose mostly 28.7 µM), hits mostly inhibitors; 310,000 tested, 5.9% active; P. falciparum luciferase growth in erythrocytes, 48 h
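Growth was read as firefly luciferase luminescence after a 48 h, 37 C, 5% CO2 exposure of compounds to reporter-bearing P. falciparum cultures (0.1% parasitemia, 2% hematocrit final) in Albumax-supplemented RPMI 1640.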
Pf growth 96h = P. falciparum growth inhibition at 96 hours. P. falciparum luciferase reporter growth, 96 h. 320,000 tested, 6.9% active. Potency, µM (top dose mostly 28.7 µM), actives largely listed as inhibitors
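Infected RBCs, 2% Hct / 0.05% parasitemia final; luciferase-reporter P. falciparum; cpd 96 h, 37 C, 5% CO2; luciferase detection reagent; luminescence.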
Cycloheximide cs = counter-screen hit for Shiga toxin inhibitors, cycloheximide | AID 2314 | cell reporter, cycloheximide protein synthesis inhibition counterscreen | 300,000 tested, 12% active | max response, %; in the data active = max response mostly above about 13%, no sharp cut-off; inactive = mostly below about 14%; also: read at 38.3 µM for the half of the compounds with a filed dose
Shiga inhibitor = blocks Shiga toxin action in Vero cells; Vero cells, Shiga toxin protein synthesis inhibition reporter; AID 2315; inhibition, % at 38.7 µM; 290,000 tested, 9.2% active; in the data active = inhibition mostly above about 28%, no sharp cut-off; inactive = mostly below about 43%
AMA1 RON2 block = disrupts binding of P. falciparum AMA1 to RON2. AID 720542. 360,000 tested, 0.2% active. Potency, µM (highest dose often 58.2 µM), usual class: inhibitors. AlphaScreen AMA1-biotinylated RON2 peptide binding; also: nearly all actives have a fitted effect of over 45% in size
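AMA1 (3D7) with his tag at 25 nM final met compounds first, then biotinylated RON2 peptide at 25 nM; detection used donor plus acceptor beads, 10 µg/mL apiece, read by AlphaScreen after 30 min at room temperature.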
Large screens that a line does not name were inactive. Sampled rows, rich in hits. Any-hit rate of the full collection: about 21%. Unless noted, calls follow the shape of the dose curve; as a rule, active = well fitted curve in the direction sought with a large enough effect; inconclusive = small, poorly fitted or top-dose-only effect, or another doubt; inactive = no such curve, though single readings can be large; an effect the other way counts as inactive or inconclusive.

COc1ccc(CCNC(=O)CNS(=O)(=O)c2ccc(F)c(Cl)c2)cc1OC	Pf growth 48h inconclusive, Pf growth 96h inconclusive
Cc1ccc(Cl)cc1NC(=S)N(CCN(C)C)C(C)c1ccccn1 (stereo unspecified)	none
CCCCNC(=O)N(C)c1nc2ccccc2s1	Cycloheximide cs 50, Shiga inhibitor 68
Cc1ccc(-c2nc(NCc3cccnc3)c3ccccc3n2)cc1	HCV inh inconclusive, Pf growth 48h inconclusive, Cycloheximide cs 14
Nc1ccc(S(=O)(=O)NN=CC=Cc2ccccc2[N+](=O)[O-])cc1	none (no result: Pf growth 48h, Pf growth 96h, Cycloheximide cs, Shiga inhibitor)
O=C(NC(=S)NCCOCc1ccc(Cl)cc1)c1cccnc1	Pf growth 96h inconclusive
NC(=O)NCc1ccccc1Cl	none
COC(=O)c1ccc(COc2cccc(OC)c2)o1	Cycloheximide cs 22, Shiga inhibitor 58 (no result: Pf growth 96h)
Cc1ccc(CSCCNC(=O)c2ccc(Cl)c(S(=O)(=O)N3CCOCC3)c2)cc1	HCV inh 22.4µM, Pf growth 96h 5.22µM (no result: Pf growth 48h)
Cc1ccc(NC(=O)CSc2ccc(-c3ccccn3)nn2)cc1	HCV inh inconclusive, Pf growth 48h inconclusive, Pf growth 96h inconclusive
COc1ccccc1/C=N/NC(=O)c1cc2c(OC)c(OC)ccc2[nH]1	HCV inh inconclusive
Cc1cc(C(=O)CSc2cccc[n+]2[O-])c(C)n1-c1ccccc1	Cycloheximide cs 47, Shiga inhibitor 85
O=C(COc1ccccc1F)NCC(c1ccco1)N1CCCC1 (stereo unspecified)	Pf growth 48h inconclusive, Pf growth 96h inconclusive
N#Cc1c(N)nc(SCc2ccncc2)c(C#N)c1-c1cccs1	HCV inh 0.56µM, Pf growth 48h inconclusive, Pf growth 96h inconclusive
CCc1noc(C)c1C(=O)Nc1nc(-c2cccs2)cs1	none (no result: Cycloheximide cs, Shiga inhibitor)
CCn1c(CNC(=O)C2CCCCC2)cc2ccccc21	Pf growth 96h 9.3µM
CCOc1ccc(S(=O)(=O)N2CCCC(C(=O)NCc3cccnc3)C2)cc1 (stereo unspecified)	none
CC1C/C(=C/c2cccn2C)C(=O)/C(=C/c2cccn2C)C1 (stereo unspecified)	HCV inh 6.31µM, Pf growth 96h inconclusive, Cycloheximide cs 29.1, Shiga inhibitor 48.5, AMA1 RON2 block inconclusive (no result: Pf growth 48h)
CCOc1ccc(C(=O)NCC2CCCN2S(=O)(=O)c2cccs2)cc1 (stereo unspecified)	Pf growth 48h inconclusive, Pf growth 96h inconclusive (no result: Cycloheximide cs, Shiga inhibitor)
O=C(Nc1nnc([C@@H]2C[C@H](O)[C@@H](CO)O2)s1)c1ccc(Oc2ccccc2)cc1	none (no result: HCV inh, Pf growth 48h, Pf growth 96h, Cycloheximide cs, Shiga inhibitor)
CN(CC1COc2ccccc2O1)C(=O)c1cc(COc2c(F)cccc2F)on1 (stereo unspecified)	Pf growth 96h inconclusive
O=C1c2ccccc2C(Nc2ccc(-c3nc4ccccc4[nH]3)cc2)N1Cc1ccco1 (stereo unspecified)	HCV inh 10µM, Pf growth 48h inconclusive, Cycloheximide cs 17, Shiga inhibitor 89
CCOc1ccc2nc(NC(=O)COC)sc2c1	Cycloheximide cs 34
COc1ccccc1CNC(=O)c1cc(-c2ccccc2)n(Cc2cc(C)no2)n1	Pf growth 48h inconclusive, Pf growth 96h inconclusive (no result: Cycloheximide cs, Shiga inhibitor)
CNC(=S)Nc1cc2oc3ccccc3c2cc1OC	HCV inh 11µM
NC(=O)c1ccccc1NC(=O)C1CCCO1 (stereo unspecified)	Pf growth 96h 10µM
CCOC(=O)[C@]12CCCC=C1N(Cc1ccccc1)C(=O)[C@H](CC(=O)NCC1CCCCC1)C2	none (no result: HCV inh, Pf growth 48h, Pf growth 96h, Cycloheximide cs, Shiga inhibitor)
Cc1ccc(NC(=O)c2cncc(Br)c2)c(O)c1	Pf growth 96h inconclusive, Cycloheximide cs 35, Shiga inhibitor 66
COc1ccc(CC(=O)Nc2ccc(-c3csc(C)n3)cc2)cc1	none (no result: Pf growth 96h)
COc1cccc(/C=C2\SC(=O)N(CCC(=O)NC3CCS(=O)(=O)C3)C2=O)c1 (stereo unspecified)	Pf growth 96h 9.28µM
Cc1ccc(CNc2cccnc2)cc1	Cycloheximide cs 43, Shiga inhibitor 38
NC(=O)C1CCN(CC(=O)Nc2ccccc2C(=O)NC2CC2)CC1	Pf growth 96h inconclusive (no result: Cycloheximide cs, Shiga inhibitor)
Cc1cc(C(=O)NC2CCCN(Cc3ccc(Cl)cc3)C2)c(C)o1 (stereo unspecified)	Pf growth 48h 10.4µM, Pf growth 96h inconclusive
NC(N)=NC(=O)c1nc(Cl)c(N2CCCCCC2)nc1N	HCV inh inconclusive, Pf growth 48h 4.7µM, Pf growth 96h 9.3µM (no result: Cycloheximide cs, Shiga inhibitor)
CC1=CC(C)(C)Nc2ccc(OC(=O)CN3C(=O)c4ccccc4C3=O)cc21	HCV inh 25µM, Pf growth 48h 15µM, Cycloheximide cs 35, Shiga inhibitor 55, AMA1 RON2 block inconclusive
O=C(Nc1cccc(Cl)c1)c1ccc(NCCCN2CCOCC2)c([N+](=O)[O-])c1	HCV inh 10µM, Pf growth 48h inconclusive
O=C(CN1C(=O)c2ccccc2C1=O)N1CCCCC1	none
Cc1cc(SC#N)cc(C)c1NC(=O)CCl	none
O=C1/C(=C/c2cccc(F)c2)Oc2cc(O)ccc21	Cycloheximide cs 22, Shiga inhibitor 40
O=C(C1=C[C@@H](c2ccc(Br)cc2)C[C@@H](OCCCCO)O1)N1CCN(Cc2ccccc2)CC1	Pf growth 48h 8.3µM, Pf growth 96h 12µM
CCOC(=O)N1CCN(S(=O)(=O)c2ccc(C(=O)Nc3sc4c(c3C(N)=O)CCN(CC)C4)cc2)CC1	Pf growth 48h inconclusive
Cc1cc(-c2ccccc2)n2nc(N)nc2n1	none
CC(C)Cn1c(N)c(C(=O)COC(=O)C2CC(=O)N(c3ccc4c(c3)OCCO4)C2)c(=O)n(C)c1=O (stereo unspecified)	Pf growth 48h inconclusive (no result: Cycloheximide cs, Shiga inhibitor)
O=C(NCCCNC(=O)c1cccnc1)c1ccc(Cl)cc1	none
CCN(C(=O)COC(=O)c1cc(=O)[nH]c2ccccc12)C1CCS(=O)(=O)C1 (stereo unspecified)	Pf growth 48h inconclusive, Pf growth 96h inconclusive
Cc1cc2cc3c(cc2nc1SCC(=O)N1c2ccccc2CC1C)OCO3 (stereo unspecified)	HCV inh 4µM, Pf growth 48h inconclusive, Pf growth 96h inconclusive
O=C(CSc1ccccc1C(=O)O)NC1CCCCCC1	Pf growth 96h inconclusive
C=CCCCCCCCCC(=O)OC	none (no result: HCV inh, Cycloheximide cs, Shiga inhibitor, AMA1 RON2 block)
CS(=O)(=O)c1nc(-c2ccccc2)cc(-c2ccccc2)c1C#N	HCV inh 28µM, Pf growth 48h inconclusive, Pf growth 96h 1.7µM
CCC(=O)N/C(N)=N/c1nc(C)c2cc(C)c(C)cc2n1	HCV inh inconclusive, Pf growth 48h 1.65µM, Pf growth 96h 1.65µM
